Values joined by “and” are separate entries in the source; they are usually repeats but may differ in a detail not shown here. Identical values can stand only once. Inconclusive results are not listed. Active and inactive are the calls of the source. Unless noted, calls come from the whole dose curve; as a rule, active = well fitted curve in the direction sought with a large enough effect; inconclusive = small, poorly fitted or top-dose-only effect, or another doubt; inactive = no such curve, though single readings can be large; an effect the other way counts as inactive or inconclusive.

A short description of assay [1]: AP1 Signaling Pathway (AID 357; active = well fitted curve in either direction with a large enough effect, not every such curve was filed as active; note: % is set by controls: 0 for no effect and ±100 for the full control effect). In a few lines: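 AP-1-bla ME-180 cells with beta-lactamase reporter under AP-1 response element, stimulated with EC50 EGF; compounds titrated, 5 hours at 37 degrees Celsius. CCF4 read at 460/530 nm ratio; positive and negative modulators judged by AC50.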
The target of assay [2] is Cytochrome P450 1A2 (Homo sapiens) (UniProt P05177). Put plainly: p450-cyp1a2 (AID 410; calls by dose curve). The method, boiled down: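 Luminescent readout of luciferin formed from Luciferin-ME by human CYP1A2; data normalized against complete inhibition by 57 uM furafylline. Enzyme 20nM, substrate 100uM at Km, 100mM KPO4 buffer, 60 min reaction at room temperature.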
Assay [3] can be described thus: NFAT Signaling Pathway (AID 444; active = well fitted curve in either direction with a large enough effect, not every such curve was filed as active;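 note: carbachol stimulus at about its EC50 of 1 µM final; % is set by controls: 0 for no effect and ±100 for the full control effect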). As to conditions: Jurkat NFAT-bla M1, carbachol, beta-lactamase ratio, 5 h; at 38 µM (top of the series). In a few lines: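 Jurkat cells with NFAT-driven β-lactamase reporter and co-expressed M1 receptor, stimulated with carbachol (final 1 uM, ~EC50), compound titration, 5 h at 37 °C. CCF4 loaded 1 h at RT; 460/530 nm ratio gave %activity and AC50.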

The nature of assay [4]: Stat Signaling Pathway (AID 446; active = well fitted curve in either direction with a large enough effect, not every such curve was filed as active;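 note: ME-180 cervical cancer cells given 40 pM IL-6 alongside compound; SIE-controlled beta-lactamase reporter measured as 460/530 nm FRET emission ratio; % is set by controls: 0 for no effect and ±100 for the full control effect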). The method, boiled down:
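ME-180 cells carrying a SIE-driven beta-lactamase reporter are stimulated with 40 pM IL-6 for 5 h at 37C in the presence of compound. The 460/530 nm FRET substrate ratio is read after 2.5 h at RT. Data are normalised to 300 pM IL-6 and to 125 nM JAK inhibitor controls.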

Assay [5] has as its target Glucocorticoid receptor (Homo sapiens) (UniProt P04150). The experiment in a line: GR-EFC Redistribution (AID 451; calls by dose curve; note: potency is the fitted concentration of half-maximal effect). To be noted: CHO-K1 GR-EFC translocation, beta-gal luminescence, 2 h. In a few lines:
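CHO-K1 cells expressing nuclear EA and GR-ED fragments of b-gal; compounds titrated up to 46 uM final, 2 h at 37 C. GR nuclear translocation read as complemented b-gal luminescence after 1 h RT detection.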

The target of assay [6] is 3',5'-cyclic-AMP phosphodiesterase 4B (Homo sapiens) (UniProt Q07343). The experiment in a line: qHTS Assay for Inhibitors of PDE-IV (AID 607; active = well fitted activation curve with a large enough effect in the main read-out, with a control signal flat, not every such curve was filed as active; note: % of control where 0% means no effect). In a few lines: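 HEK293 ACTOne cells with CNG channel (1000/well), endogenous PDE4; membrane potential dye, compounds up to 22.9 uM final. Fluorescence Ex 535/Em 590; RO 20-1724 (100 uM final) as reference.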
(Quantitative high-throughput screening tests each substance at several concentrations.)

In assay [7] the target is Guanine nucleotide-binding protein G(i) subunit alpha-1 (Homo sapiens) (UniProt P63096). The experiment in a line: qHTS Assay for Inhibitors of RGS12 GoLoco Motif Activity (Green Fluorophore) (AID 879).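 Note: 0% = labeled peptide with Gαi1 and full inhibition = labeled peptide alone without protein; negative values mean loss of peptide binding seen as reduced polarization.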 In a few lines: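 Fluorescence polarization assay: 50 nM Gαi1 with 10 nM FITC-labeled RGS12 GoLoco peptide in 10 mM Tris pH 7.5, 150 mM NaCl, 0.1 mM GDP, 0.05% NP40, 10 min at room temperature with compound.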

The target in assay [8] is Cytochrome P450 2D6 (Homo sapiens) (UniProt P10635). The experiment in a line: qHTS Assay for Inhibitors and Substrates of Cytochrome P450 2D6 (AID 891).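 Note: luciferin methyl ether substrate demethylated by CYP2D6 with NADPH regeneration; % is set by controls: 0 for no effect and ±100 for the full control effect; nearly all actives have a fitted effect of over 60% in size.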 In a few lines:
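Human CYP2D6 (5 nM) with 30 uM Luciferin-ME EGE (at Km) in 100 mM KPO4, compound preincubated 10 min, then NADPH regeneration system for 60 min at room temperature. Luciferin read by luminescence; normalized to 1.43 uM quinidine.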

Assay [9] concerns the target Cytochrome P450 2C19 (Homo sapiens) (UniProt P33261). Put plainly: qHTS Assay for Inhibitors and Substrates of Cytochrome P450 2C19 (AID 899). Note: % is set by controls: 0 for no effect and ±100 for the full control effect; nearly all actives have a fitted effect of over 60% in size. The method, boiled down:
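5 nM human CYP2C19 with 10uM Luciferin-H EGE (at KM) in 50mM KPO4, compound preincubated 10 min at 37C, then NADPH regeneration for 60 min at 37C. Luciferin read by luminescence after detection reagent; normalized to 57uM ketoconazole as full inhibition.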

Assay [10] is described as follows: qHTS Assay for Identification of Small Molecule Agonists for Thrombopoietin (TPO) Signaling Pathway (AID 917). Note: % is set by controls: 0 for no effect and ±100 for the full control effect. The method, boiled down:
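IL-3-dependent murine pro-B Ba/F3 cells, stably transfected with human TPO receptor and GpIIb-promoter luciferase, are incubated 24 hrs at 37 C with test compound and 26 pM TPO; luciferase signal is read after 10 min at room temperature.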

Assay [11] addresses Muscarinic acetylcholine receptor M1 (Rattus norvegicus) (UniProt P08482). Put plainly: qHTS Assay for Antagonists of Acetylcholine Muscarinic M1 Receptor: Kinetic Measurement of Intracellular Calcium Response (AID 943).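 Note: Fluo-4 calcium signal as peak divided by basal fluorescence over 4 min; nearly all actives have a fitted effect of over 75% in size.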 In a few lines: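 Rat M1-CHO cells, 2000/well, overnight → Fluo-4 no-wash dye with probenecid, 1 h 37C → compound 10 min, room temp → basal read 6 s → carbachol EC80 (100 nM) → 4 min kinetic read; peak/basal.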

Assay [12] has the same target. Put plainly: qHTS Assay for Antagonists of Acetylcholine Muscarinic M1 Receptor: Measurement of IP-One Response (AID 944). Note: nearly all actives have a fitted effect of over 75% in size. The method, boiled down: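 M1-CHO (rat), 2000 cells/well, overnight recovery; cpd 10 min; carbachol EC80 (200 nM), 30 min, HEPES buffer + 50 mM LiCl pH 7.4; IP-One HTRF, Ex 337, Em 620/665 nm.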
The target in assay [13] is Pyruvate kinase (Leishmania mexicana) (UniProt Q27686). The experiment in a line: qHTS Validation Assay for Inhibitors of Leishmania Mexicana Pyruvate Kinase (AID 945).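 Note: 0% = DMSO only neutral control wells.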 The method, boiled down: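 qHTS eight-point titrations against 0.2 nM LmPYK (E451W) in imidazole buffer pH 7.2 with 0.5 mM PEP, 0.1 mM ADP; 1 h, room temperature. Readout: PKLight luminescence, normalized to neutral DMSO wells.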

The target in assay [14] is Alpha-galactosidase (Coffea arabica) (UniProt Q42656). The experiment in a line: Counterscreen for Glucocerebrosidase Inhibitors: qHTS Assay for Coffee Bean alpha-Galactosidase at pH 4.5 (AID 957).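 Note: plate controls were enzyme alone for no effect and no enzyme for full effect.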 In a few lines: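 Coffee bean alpha-galactosidase 2 nM, substrate 4-MU-alpha-Gal 80 uM, pH 4.5 citrate/Tween-20, 20 min RT. Cpd titration 0.7 nM–77 uM. Stop pH 10, fluorescence 365/440 nm; Hill-equation AC50.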
Background: The purpose of a counterscreen is to sort out artefacts and off-target activity.

The target in assay [15] is Alpha-galactosidase A (Homo sapiens) (UniProt P06280). Put plainly: Counterscreen for Glucocerebrosidase Inhibitors: qHTS Assay for Human alpha-Galactosidase at pH 4.5 (AID 992). Note: 0% is about no effect. The method, boiled down: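 Human enzyme (2 nM) with 80 uM 4-methylumbelliferyl alpha-D-galactopyranoside in 50 mM citric acid, 0.005% Tween-20, pH 4.5, 20 min at room temperature. Compounds 0.7 nM–77 uM; fluorescence Ex 365/Em 440 after pH 10 stop; AC50 from Hill fits.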

Assay [16] concerns the target alpha-glucosidase (Oryza sativa, rice) (UniProt Q653V4). Put plainly: Counterscreen for Glucocerebrosidase Inhibitors: qHTS Assay for Rice alpha-Glucosidase at pH 5.0 (AID 997).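 Note: 0% = full activity with enzyme and -100% = basal without enzyme.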 The method, boiled down:
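Rice alpha-glucosidase (4 nM final) with 400 uM 4-methylumbelliferyl-alpha-D-glucopyranoside in citrate buffer pH 5.0, 20 min at room temperature, stopped at pH 10; fluorescence 365/440 nm, compounds 0.7 nM–77 uM, AC50 from Hill fits.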

The target in assay [17] is Alpha-galactosidase (Coffea arabica) (UniProt Q42656). The experiment in a line: Counterscreen for Glucocerebrosidase Inhibitors: qHTS Assay for Coffee Bean alpha-Galactosidase at pH 5.9 (AID 998).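 Note: plate controls were uninhibited enzyme for no effect and no-enzyme basal signal for full effect.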 In a few lines: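 Green coffee bean enzyme (2 nM) with 4-methylumbelliferyl alpha-D-galactopyranoside (80 uM) in 50 mM citric acid, 0.005% Tween-20, pH 5.9, 20 min at room temperature; compounds 0.7 nM–77 uM. Stopped at pH 10, fluorescence Ex365/Em440; Hill-fit AC50.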

Assay [18] is described as follows: Validation of Assay for Modulators of Lamin A Splicing (AID 1459; active = well fitted curve in the direction sought with a large enough effect in the signal ratio; the % refers to the signal ratio;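 note: cells exposed to compound for two days before reading; 0% is about no effect; ratio rise marks activators and ratio drop marks inhibitors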). The method, boiled down:
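Dual-reporter HeLa S3 line (lamin A-EGFP minigene, DsRed2) treated with compounds 48 hrs, 0.5% DMSO final. Endpoint: EGFP/DsRed2 total intensity ratio from laser-scanning microplate cytometry.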

The nature of assay [19]: qHTS Assay for Lipid Storage Modulators (AID 1519; calls by dose curve). To be noted: Drosophila S3 cells, BODIPY lipid droplet/cell ratio, laser cytometry, cells loaded with oleic acid. In a few lines:
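Cells seeded at 5,000 per well were treated with compounds over a concentration series and loaded with oleic acid (400 uM, as added). Lipid droplet fluorescence (488 nm excitation, 500-530 nm channel) was read by laser-scanning cytometry and normalized to 20 uM Triacsin C.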

Assay [20] addresses DNA repair nuclease/redox regulator APEX1 (Homo sapiens) (UniProt P27695). Put plainly: qHTS Validation Assay for Inhibitors of the Human Apurinic/apyrimidinic Endonuclease 1 (APE1) (AID 1705). In a few lines:
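Substrate: 50 nM final fluorophore/quencher THF-abasic duplex. Enzyme preincubated with compounds 15 min, RT. Progress derived from fluorescence difference, third minus first kinetic read.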

Sequence of Glucocorticoid receptor (Homo sapiens) (P04150 whole entry, looked up, the tested form may be a part): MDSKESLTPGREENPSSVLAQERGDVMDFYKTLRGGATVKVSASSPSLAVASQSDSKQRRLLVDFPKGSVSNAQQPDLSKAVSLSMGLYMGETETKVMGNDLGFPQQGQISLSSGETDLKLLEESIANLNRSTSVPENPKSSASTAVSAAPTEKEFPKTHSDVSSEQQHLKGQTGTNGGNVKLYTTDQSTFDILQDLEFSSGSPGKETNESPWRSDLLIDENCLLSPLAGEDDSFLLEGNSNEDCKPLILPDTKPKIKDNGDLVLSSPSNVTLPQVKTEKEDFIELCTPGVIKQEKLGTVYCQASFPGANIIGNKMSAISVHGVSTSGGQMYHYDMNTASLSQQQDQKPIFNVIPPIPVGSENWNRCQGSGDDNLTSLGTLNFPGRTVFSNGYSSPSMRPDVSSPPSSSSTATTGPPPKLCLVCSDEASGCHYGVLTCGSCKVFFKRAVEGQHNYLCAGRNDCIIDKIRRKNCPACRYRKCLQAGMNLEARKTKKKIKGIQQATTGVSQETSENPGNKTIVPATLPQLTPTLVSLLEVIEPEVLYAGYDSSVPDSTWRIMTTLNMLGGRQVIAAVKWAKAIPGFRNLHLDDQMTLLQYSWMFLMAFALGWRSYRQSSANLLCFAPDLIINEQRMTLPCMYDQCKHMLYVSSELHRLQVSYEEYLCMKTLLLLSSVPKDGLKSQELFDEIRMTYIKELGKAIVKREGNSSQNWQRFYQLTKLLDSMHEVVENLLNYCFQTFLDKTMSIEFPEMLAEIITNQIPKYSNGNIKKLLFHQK
Sequence of 3',5'-cyclic-AMP phosphodiesterase 4B (Homo sapiens) (Q07343 whole entry, looked up): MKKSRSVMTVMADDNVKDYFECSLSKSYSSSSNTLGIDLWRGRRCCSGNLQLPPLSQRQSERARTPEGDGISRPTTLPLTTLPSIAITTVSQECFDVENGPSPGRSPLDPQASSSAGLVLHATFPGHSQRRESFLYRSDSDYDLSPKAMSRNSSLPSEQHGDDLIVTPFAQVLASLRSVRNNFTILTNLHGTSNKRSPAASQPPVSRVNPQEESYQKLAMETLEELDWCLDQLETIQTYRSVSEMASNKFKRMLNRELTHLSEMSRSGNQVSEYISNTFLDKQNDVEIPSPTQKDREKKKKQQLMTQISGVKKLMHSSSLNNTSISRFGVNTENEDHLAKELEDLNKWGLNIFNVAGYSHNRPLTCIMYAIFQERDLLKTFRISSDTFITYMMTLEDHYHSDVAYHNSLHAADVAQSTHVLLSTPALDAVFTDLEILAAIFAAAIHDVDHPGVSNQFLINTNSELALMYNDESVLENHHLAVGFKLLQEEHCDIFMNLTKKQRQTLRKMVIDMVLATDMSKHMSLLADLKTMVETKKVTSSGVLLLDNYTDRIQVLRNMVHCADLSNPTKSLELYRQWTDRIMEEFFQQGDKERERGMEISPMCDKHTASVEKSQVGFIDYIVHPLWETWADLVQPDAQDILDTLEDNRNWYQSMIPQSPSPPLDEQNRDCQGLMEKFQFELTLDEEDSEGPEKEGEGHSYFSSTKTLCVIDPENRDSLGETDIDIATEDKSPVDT
Sequence of Cytochrome P450 1A2 (Homo sapiens) (P05177 whole entry, looked up): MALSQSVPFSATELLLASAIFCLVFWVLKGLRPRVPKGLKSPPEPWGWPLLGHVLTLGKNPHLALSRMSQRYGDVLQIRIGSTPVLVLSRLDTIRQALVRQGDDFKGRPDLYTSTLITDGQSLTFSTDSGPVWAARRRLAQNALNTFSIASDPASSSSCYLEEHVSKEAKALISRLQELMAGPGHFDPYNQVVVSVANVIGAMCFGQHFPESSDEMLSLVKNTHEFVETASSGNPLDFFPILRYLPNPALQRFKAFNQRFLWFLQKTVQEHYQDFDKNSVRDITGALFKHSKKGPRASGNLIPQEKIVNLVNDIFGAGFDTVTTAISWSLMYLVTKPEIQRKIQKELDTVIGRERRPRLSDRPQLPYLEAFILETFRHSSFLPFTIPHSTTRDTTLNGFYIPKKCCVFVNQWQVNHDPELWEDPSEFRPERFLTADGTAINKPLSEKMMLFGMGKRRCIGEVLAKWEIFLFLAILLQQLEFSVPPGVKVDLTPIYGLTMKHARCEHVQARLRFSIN
Sequence of Muscarinic acetylcholine receptor M1 (Rattus norvegicus) (P08482 whole entry, looked up): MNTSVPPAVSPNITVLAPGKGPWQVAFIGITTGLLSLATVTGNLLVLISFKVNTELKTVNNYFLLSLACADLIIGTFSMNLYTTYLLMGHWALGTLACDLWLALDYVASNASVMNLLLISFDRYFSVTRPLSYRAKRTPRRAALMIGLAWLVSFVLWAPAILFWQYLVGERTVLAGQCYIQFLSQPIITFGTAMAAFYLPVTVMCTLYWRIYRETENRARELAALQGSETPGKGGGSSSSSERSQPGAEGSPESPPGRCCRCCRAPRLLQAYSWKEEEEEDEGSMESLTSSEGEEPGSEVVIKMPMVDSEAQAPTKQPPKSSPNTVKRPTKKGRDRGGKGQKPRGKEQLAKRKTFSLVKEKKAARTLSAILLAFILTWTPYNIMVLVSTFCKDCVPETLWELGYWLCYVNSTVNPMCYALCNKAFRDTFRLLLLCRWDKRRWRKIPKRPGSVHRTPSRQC
Sequence of Alpha-galactosidase (Coffea arabica) (Q42656 whole entry, looked up): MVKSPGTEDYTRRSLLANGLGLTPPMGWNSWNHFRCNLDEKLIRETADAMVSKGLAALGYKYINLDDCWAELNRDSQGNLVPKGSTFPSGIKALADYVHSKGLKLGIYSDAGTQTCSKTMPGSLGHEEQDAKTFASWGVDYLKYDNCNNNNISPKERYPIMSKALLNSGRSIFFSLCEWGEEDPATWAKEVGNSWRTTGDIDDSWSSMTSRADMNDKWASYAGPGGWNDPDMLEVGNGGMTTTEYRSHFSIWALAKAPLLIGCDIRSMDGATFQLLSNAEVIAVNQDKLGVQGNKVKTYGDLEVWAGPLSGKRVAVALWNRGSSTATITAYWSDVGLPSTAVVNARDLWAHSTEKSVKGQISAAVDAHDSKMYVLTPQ
Sequence of Pyruvate kinase (Leishmania mexicana) (Q27686 2-499 E452W): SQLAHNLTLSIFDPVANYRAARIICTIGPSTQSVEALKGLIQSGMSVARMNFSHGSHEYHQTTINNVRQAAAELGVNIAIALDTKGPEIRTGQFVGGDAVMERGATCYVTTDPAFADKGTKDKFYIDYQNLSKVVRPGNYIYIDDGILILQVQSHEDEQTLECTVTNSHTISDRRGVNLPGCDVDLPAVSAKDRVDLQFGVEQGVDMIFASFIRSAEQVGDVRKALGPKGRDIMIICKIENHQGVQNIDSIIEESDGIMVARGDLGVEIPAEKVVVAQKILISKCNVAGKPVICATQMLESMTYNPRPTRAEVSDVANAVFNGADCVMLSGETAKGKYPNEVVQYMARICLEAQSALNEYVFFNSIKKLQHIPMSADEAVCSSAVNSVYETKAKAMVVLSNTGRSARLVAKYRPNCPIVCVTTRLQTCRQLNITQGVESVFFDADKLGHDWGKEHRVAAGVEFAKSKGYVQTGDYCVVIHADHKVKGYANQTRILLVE
Sequence of Cytochrome P450 2C19 (Homo sapiens) (P33261 whole entry, looked up): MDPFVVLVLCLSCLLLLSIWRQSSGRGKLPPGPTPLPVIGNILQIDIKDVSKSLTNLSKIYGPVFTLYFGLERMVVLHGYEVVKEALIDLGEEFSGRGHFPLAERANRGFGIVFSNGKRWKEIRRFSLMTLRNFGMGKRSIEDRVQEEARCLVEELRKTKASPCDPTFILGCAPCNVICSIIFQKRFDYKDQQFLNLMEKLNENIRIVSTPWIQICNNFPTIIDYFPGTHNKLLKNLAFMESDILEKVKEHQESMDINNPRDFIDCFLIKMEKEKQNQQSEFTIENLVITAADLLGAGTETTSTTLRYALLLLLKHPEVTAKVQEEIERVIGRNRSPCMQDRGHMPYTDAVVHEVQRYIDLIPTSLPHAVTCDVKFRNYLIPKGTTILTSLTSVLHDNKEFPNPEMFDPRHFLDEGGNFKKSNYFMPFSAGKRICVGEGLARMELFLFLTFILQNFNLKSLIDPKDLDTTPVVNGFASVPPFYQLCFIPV
Sequence of Alpha-galactosidase A (Homo sapiens) (P06280 whole entry, looked up): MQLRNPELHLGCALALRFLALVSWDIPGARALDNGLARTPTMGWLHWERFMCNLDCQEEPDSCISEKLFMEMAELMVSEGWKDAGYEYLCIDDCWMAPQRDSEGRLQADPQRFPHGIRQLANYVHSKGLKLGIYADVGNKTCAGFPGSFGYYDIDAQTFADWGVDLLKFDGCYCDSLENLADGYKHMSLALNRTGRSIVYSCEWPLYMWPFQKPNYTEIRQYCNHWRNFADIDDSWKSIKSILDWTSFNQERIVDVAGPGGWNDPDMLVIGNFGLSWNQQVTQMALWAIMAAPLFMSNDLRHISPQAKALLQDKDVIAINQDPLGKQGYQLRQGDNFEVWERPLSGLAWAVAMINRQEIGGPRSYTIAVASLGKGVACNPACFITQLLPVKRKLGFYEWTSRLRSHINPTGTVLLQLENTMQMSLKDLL
Sequence of Cytochrome P450 2D6 (Homo sapiens) (P10635 whole entry, looked up): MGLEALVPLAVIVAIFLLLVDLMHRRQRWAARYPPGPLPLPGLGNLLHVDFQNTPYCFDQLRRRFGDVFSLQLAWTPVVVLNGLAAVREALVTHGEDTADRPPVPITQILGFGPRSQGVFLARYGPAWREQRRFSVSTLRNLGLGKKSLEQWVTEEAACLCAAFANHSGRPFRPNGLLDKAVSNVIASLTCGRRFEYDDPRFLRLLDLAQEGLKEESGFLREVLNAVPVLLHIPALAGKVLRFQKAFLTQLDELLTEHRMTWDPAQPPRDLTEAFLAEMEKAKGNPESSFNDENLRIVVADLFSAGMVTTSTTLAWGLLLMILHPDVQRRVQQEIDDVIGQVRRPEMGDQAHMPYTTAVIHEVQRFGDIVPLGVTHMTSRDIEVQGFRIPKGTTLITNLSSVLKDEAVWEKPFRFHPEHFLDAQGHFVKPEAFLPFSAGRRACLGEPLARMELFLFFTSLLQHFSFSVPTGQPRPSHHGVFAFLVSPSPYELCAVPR

With `N[C@H](CCCCCP(=O)(O)O)C(=O)O`, the result in assay [1], in [4], in assay [7], in assay [10], in assay [13] and in assay [14] was inactive. Moreover, the compound was classed as inactive in assay [15], in assay [16], in assay [17] and in assay [18]. Moreover, the Potency entry in assay [2], in [6], in [8], in assay [9], in assay [11] and in [12] was “inactive” throughout. Also, in assay [20], the Potency result is “inactive”. Besides, the activity change, negative = inhibition in assay [3] is 7.92% (inactive) and -0.366% (inactive); in [19] (at 57.5 µM (top of the series)) it was -3.15% (inactive). Also, the Potency in [5] was > 46 µM (inactive). The max response was -11.8% in assay [19] (measured here: cell count channel max response) and -15.1% in assay [19] (measured here: lipid channel max response).

Source of the values: PubChem BioAssay (NCATS).
